Measurements from the supplement of paper PMC11732987, “Enantioselective OTUD7B fragment discovery through chemoproteomics screening and high-throughput optimisation” (Communications Chemistry, 2025).

Tests used:
Test in all cases: log2 ratio of Biotin-Ahx-Ub-VS probe labelling (fragment/DMSO); higher = less target engagement (more negative = stronger competition), active = hit call of the paper (q ≤ 0.05, log2 ratio ≤ -1)
Settings in all cases: compound concentration: 200 uM; treatment time: 3 h
[1] = target: T1, USP42 (UniProt Q9H9J4)
T1 sequence (whole entry): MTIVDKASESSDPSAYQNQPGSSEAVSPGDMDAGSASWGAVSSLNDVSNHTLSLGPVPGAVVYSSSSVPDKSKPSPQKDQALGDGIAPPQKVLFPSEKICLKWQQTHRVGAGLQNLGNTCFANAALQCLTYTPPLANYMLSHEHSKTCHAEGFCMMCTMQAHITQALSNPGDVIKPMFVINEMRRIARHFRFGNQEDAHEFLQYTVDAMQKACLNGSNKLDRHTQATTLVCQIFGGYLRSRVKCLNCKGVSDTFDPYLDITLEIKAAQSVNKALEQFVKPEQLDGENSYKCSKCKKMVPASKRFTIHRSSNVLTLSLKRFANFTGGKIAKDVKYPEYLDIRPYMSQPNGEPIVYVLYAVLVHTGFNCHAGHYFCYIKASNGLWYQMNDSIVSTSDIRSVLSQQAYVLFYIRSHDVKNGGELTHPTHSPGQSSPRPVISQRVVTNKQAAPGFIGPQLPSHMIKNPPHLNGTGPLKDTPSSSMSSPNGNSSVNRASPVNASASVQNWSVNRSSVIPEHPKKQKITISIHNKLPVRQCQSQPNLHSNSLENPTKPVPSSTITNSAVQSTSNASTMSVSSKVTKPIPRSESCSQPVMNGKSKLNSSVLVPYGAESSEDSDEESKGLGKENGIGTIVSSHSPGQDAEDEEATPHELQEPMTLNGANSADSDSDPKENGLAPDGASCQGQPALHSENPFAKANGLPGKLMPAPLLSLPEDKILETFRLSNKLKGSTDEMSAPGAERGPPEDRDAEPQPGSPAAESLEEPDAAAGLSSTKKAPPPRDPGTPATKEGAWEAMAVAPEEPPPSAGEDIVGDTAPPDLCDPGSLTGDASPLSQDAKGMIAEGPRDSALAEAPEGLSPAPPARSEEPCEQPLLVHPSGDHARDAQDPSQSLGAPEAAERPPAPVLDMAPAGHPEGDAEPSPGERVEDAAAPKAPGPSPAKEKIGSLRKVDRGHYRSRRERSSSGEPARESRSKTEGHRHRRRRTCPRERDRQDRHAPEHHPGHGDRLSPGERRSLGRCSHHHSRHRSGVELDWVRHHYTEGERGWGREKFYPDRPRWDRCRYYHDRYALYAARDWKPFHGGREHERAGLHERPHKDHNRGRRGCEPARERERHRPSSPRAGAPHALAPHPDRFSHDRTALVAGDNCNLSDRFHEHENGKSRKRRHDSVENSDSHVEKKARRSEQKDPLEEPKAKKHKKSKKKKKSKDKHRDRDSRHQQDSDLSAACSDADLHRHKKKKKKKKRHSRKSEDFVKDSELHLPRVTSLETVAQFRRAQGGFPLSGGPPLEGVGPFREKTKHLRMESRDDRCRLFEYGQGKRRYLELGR
How it was run: (§1)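 Triplicate samples of HEK293T lysate, 495 µg each, received fragment at 200 µM or vehicle for 3 h, followed by Biotin-Ahx-Ub-VS (0.5 µM final) for 1 h. After NeutrAvidin enrichment of labelled DUBs and LysC/trypsin digestion, peptides were run by diaPASEF LC-MS/MS. The values are average log2 fragment/vehicle ratios from global-median-normalised Spectronaut label-free quantities, tested by unpaired t-test on proteins having ≥2 unique peptides.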

[2] = target: USP46 (UniProt P62068)
How it was run: as §1

[3] = target: T2, USP47 (UniProt Q96K76)
T2 sequence (whole entry): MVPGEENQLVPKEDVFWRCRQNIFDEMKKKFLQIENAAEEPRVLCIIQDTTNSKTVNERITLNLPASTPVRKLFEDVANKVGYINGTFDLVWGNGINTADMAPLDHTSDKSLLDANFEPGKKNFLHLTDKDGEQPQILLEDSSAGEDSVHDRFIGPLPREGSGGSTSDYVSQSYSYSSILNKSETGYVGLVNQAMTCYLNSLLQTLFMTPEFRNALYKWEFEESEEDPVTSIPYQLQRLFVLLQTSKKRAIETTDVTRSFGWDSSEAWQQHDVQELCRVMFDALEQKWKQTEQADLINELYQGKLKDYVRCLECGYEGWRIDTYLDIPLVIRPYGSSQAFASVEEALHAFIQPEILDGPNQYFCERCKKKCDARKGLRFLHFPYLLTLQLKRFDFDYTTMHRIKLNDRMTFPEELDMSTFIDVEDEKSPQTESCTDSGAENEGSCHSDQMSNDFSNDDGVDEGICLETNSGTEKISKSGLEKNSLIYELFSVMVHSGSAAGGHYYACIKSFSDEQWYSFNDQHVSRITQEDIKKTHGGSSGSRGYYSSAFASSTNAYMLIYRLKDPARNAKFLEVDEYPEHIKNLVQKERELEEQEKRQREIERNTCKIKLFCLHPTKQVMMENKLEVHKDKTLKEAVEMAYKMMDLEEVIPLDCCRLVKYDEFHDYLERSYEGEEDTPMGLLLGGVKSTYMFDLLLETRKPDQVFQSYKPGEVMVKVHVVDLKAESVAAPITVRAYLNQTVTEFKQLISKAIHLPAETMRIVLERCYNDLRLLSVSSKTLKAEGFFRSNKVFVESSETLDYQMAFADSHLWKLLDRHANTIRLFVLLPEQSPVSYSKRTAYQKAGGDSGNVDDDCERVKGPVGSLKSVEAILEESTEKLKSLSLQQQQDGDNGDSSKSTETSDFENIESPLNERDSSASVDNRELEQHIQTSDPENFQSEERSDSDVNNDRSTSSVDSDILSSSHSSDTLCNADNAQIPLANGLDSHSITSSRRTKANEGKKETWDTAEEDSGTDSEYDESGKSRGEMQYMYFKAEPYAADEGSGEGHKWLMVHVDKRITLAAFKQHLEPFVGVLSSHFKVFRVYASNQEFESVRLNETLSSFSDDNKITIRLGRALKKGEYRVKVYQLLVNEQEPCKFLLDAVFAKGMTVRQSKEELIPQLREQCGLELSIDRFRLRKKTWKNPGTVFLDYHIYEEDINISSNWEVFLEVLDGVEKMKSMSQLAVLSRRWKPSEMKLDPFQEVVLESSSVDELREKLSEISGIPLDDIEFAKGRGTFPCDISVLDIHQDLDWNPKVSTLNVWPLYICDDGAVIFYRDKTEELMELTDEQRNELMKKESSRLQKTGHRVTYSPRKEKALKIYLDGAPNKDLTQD
How it was run: as §1

[4] = target: T3, USP48 (UniProt Q86UV5)
T3 sequence (whole entry): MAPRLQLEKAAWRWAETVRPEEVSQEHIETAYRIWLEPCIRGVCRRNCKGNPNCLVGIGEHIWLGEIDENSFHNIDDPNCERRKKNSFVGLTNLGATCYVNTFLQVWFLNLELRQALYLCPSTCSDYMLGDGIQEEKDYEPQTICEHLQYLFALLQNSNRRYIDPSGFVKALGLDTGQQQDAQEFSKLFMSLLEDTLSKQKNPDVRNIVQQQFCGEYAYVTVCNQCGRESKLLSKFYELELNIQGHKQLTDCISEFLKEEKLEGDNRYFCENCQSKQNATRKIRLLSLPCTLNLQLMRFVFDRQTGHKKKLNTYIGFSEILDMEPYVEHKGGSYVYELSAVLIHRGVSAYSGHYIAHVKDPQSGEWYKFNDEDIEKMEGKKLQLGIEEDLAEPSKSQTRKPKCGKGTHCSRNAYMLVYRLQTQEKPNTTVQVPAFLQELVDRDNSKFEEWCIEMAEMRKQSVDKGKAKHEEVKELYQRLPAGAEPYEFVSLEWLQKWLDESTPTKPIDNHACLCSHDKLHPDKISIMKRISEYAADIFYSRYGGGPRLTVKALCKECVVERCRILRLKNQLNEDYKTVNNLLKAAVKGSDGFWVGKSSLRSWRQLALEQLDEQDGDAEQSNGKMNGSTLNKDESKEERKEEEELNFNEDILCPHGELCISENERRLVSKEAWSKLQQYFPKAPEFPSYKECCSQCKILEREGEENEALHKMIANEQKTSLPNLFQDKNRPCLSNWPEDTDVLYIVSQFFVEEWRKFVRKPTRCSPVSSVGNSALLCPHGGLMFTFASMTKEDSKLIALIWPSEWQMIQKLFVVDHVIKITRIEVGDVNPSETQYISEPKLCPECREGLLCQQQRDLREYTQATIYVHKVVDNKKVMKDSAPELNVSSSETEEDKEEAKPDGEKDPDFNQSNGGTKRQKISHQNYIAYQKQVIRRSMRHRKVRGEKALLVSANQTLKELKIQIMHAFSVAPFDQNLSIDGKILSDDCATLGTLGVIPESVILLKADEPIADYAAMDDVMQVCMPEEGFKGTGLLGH
How it was run: as §1

[5] = target: T4, USP5 (UniProt P45974)
T4 sequence (whole entry): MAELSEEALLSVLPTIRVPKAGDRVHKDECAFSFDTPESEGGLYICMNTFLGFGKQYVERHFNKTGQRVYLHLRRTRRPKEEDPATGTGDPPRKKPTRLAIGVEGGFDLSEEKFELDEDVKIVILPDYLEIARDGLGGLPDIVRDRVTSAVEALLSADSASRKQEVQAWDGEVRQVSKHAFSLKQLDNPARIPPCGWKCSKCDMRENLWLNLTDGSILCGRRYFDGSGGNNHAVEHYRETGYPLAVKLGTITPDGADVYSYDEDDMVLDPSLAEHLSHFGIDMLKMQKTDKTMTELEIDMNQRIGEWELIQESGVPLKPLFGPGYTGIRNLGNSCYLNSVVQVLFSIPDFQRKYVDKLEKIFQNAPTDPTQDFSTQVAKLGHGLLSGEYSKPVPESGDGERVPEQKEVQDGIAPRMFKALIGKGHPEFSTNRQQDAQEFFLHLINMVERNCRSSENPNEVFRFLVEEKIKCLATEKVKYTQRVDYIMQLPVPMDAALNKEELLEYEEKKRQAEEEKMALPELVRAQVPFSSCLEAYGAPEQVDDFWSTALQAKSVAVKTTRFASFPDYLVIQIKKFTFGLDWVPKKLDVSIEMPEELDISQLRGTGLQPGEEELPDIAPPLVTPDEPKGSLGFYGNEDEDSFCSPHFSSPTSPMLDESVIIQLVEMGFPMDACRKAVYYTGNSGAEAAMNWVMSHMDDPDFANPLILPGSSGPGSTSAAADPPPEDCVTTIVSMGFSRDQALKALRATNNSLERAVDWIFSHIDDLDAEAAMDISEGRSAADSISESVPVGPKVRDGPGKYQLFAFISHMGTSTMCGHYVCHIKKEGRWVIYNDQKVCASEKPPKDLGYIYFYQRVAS
How it was run: as §1

[6] = target: USP54 (UniProt Q70EL1)
How it was run: as §1

[7] = target: USP7 (UniProt Q93009)
How it was run: as §1

[8] = target: T5, USP8 (UniProt P40818)
T5 sequence (whole entry): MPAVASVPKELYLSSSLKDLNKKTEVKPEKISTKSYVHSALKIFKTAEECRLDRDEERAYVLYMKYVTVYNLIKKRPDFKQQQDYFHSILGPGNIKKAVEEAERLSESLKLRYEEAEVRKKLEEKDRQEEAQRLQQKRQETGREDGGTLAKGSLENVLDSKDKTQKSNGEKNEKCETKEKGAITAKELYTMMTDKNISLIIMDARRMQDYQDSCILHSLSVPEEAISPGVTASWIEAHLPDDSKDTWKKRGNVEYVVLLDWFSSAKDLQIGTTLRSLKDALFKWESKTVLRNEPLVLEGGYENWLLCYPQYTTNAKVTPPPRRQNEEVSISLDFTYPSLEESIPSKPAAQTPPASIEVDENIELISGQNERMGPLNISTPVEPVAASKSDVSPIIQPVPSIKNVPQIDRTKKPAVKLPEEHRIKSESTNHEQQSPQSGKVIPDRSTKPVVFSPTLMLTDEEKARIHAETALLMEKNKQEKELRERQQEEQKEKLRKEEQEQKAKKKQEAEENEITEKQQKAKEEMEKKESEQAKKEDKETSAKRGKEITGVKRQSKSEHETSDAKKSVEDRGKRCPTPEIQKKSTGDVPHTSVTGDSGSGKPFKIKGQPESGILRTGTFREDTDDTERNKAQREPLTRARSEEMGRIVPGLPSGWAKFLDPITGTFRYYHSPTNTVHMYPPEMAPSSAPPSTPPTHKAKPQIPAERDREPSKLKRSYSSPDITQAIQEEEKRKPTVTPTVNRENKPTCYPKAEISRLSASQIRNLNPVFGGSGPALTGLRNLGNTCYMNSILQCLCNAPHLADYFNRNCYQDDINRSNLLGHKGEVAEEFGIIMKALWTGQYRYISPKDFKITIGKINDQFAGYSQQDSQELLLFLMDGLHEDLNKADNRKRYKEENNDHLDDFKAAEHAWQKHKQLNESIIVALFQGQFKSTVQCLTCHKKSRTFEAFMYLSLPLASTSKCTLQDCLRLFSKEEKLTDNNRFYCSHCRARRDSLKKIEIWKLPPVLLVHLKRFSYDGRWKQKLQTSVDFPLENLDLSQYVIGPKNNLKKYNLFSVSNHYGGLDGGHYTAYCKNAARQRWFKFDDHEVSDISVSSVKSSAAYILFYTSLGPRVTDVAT
How it was run: as §1

[9] = target: USP9X (UniProt Q93008)
How it was run: as §1

[10] = target: UniProt O00487
How it was run: as §1

Measured: log2 ratio of Biotin-Ahx-Ub-VS probe labelling

Sequence of UniProt O00487 (O00487 whole entry): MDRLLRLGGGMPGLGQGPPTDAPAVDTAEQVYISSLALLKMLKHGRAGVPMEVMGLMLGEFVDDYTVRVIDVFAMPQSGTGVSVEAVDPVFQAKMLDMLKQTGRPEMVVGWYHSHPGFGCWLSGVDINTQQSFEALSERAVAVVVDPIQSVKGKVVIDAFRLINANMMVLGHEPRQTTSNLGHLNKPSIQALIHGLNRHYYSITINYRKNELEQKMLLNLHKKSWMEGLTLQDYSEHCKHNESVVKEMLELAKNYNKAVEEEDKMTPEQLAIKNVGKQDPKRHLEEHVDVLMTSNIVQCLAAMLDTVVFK
Sequence of USP46 (P62068 whole entry): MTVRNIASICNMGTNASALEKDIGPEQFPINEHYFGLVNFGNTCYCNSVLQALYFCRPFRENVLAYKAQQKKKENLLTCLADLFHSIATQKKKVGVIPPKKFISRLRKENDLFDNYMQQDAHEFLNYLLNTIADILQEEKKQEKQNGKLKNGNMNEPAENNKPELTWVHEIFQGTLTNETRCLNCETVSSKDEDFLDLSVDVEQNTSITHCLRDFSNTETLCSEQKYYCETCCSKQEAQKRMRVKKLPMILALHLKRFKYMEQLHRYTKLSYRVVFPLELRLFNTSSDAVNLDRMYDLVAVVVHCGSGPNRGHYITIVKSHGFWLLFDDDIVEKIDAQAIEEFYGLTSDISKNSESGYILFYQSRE
Sequence of USP9X (Q93008 whole entry): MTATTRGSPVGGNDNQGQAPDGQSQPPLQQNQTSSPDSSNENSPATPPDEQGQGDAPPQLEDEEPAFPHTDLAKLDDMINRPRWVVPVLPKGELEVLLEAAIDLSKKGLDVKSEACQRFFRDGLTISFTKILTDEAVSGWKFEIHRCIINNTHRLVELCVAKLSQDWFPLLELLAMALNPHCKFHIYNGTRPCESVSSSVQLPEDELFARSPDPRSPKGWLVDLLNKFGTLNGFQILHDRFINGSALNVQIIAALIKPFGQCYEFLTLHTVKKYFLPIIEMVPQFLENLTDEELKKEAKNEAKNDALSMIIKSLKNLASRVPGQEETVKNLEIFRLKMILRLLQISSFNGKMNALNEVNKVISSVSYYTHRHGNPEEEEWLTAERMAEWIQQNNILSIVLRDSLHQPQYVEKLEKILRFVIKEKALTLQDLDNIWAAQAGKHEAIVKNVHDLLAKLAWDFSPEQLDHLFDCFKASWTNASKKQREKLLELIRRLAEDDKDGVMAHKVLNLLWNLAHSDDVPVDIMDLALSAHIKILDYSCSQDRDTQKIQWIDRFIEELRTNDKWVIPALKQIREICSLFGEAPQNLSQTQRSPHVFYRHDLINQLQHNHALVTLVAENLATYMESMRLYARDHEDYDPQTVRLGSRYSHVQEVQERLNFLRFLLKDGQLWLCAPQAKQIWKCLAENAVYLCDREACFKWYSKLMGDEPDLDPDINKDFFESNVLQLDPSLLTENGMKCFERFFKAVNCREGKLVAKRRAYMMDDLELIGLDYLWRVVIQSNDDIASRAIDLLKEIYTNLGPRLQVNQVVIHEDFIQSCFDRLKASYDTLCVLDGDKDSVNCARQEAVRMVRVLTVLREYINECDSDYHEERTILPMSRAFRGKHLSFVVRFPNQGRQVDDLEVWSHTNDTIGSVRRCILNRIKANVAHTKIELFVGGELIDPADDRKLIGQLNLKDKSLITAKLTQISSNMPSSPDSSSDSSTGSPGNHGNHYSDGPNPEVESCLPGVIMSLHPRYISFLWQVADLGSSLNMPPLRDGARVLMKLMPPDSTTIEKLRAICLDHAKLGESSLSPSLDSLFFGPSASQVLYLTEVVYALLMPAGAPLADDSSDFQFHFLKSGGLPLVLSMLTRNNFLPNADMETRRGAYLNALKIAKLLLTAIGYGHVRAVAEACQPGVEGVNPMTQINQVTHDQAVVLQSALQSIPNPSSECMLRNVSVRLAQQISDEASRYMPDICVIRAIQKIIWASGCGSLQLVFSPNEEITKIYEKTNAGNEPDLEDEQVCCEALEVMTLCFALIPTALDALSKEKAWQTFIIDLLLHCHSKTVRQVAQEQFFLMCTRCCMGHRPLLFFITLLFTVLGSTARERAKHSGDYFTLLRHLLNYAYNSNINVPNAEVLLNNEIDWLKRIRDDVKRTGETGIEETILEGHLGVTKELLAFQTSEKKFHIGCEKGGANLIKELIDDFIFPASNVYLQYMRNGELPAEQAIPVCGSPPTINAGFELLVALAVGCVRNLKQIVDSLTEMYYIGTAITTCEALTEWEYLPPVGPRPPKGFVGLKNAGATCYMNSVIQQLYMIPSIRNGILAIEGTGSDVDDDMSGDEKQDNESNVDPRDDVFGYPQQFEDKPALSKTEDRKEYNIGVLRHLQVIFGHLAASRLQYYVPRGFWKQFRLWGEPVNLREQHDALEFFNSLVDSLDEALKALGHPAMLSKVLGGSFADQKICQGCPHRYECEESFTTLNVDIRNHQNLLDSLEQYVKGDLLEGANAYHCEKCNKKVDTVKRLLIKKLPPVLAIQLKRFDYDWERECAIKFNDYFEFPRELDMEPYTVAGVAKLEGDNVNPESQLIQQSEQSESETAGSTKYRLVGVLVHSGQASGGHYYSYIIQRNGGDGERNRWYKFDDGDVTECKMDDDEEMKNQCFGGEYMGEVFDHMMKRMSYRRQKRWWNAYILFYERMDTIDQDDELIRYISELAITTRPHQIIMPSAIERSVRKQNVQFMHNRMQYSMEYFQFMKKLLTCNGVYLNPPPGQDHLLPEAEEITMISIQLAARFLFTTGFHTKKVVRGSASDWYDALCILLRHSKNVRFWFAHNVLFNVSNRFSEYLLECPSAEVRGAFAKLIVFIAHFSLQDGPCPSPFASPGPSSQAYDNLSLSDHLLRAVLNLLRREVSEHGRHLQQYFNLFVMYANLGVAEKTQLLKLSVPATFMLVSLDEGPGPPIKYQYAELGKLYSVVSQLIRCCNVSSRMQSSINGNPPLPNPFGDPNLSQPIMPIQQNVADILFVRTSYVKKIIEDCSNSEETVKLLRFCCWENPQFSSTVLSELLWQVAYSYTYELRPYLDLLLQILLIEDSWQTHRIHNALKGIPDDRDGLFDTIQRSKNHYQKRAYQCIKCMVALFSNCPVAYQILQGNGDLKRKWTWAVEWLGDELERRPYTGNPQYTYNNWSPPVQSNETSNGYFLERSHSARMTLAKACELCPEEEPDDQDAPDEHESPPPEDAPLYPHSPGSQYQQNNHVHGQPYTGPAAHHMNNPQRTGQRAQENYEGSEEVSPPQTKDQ
Sequence of USP7 (Q93009 whole entry, looked up): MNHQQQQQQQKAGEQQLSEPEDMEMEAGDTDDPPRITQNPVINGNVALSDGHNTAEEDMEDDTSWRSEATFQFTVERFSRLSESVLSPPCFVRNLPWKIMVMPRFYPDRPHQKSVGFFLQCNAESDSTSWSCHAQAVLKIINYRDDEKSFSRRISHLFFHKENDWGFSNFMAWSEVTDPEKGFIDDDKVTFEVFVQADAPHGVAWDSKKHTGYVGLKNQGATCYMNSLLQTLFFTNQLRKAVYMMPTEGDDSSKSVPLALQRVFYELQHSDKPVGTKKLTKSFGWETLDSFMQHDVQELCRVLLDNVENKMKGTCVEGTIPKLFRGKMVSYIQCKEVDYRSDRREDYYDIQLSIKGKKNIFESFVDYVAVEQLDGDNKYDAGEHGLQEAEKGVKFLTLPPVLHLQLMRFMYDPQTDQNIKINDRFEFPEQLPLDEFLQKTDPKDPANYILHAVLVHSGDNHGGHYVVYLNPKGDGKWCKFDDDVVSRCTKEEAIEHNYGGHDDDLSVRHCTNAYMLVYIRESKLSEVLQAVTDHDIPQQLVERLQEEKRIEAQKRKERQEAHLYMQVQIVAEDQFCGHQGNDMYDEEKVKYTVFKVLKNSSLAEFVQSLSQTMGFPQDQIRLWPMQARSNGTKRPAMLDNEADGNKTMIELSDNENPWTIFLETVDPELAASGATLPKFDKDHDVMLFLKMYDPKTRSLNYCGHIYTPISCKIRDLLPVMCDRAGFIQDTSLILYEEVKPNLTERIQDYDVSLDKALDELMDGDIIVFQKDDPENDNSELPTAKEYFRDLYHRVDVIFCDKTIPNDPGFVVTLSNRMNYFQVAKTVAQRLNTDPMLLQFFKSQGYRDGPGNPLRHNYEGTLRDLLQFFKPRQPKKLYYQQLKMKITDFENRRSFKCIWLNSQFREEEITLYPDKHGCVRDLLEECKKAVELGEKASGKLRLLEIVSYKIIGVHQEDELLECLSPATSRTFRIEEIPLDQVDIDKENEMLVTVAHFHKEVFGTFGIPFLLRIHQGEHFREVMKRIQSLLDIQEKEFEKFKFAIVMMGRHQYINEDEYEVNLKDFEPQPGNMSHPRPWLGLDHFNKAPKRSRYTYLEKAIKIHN

Cc1cnc2[nH]cc(CCNC(=O)CCl)c2c1
inactive: [1] 0.34 | [2] -0.0833 | [3] -0.00951 | [4] 0.00232 | [5] -0.115 | [6] 0.181 | [7] -0.0122 | [8] -0.428 | [9] -0.0941 | [10] 0.0974
